# Assay results as given in ChEMBL document CHEMBL2218924, “A broad activity screen in support of a chemogenomic map for kinase signalling research and drug discovery” (Biochem J, 2013).
# Target: Death-associated protein kinase 1 (Homo sapiens) (UniProt P53355)
# Settings: at 10 µM
# Sequence of Death-associated protein kinase 1 (Homo sapiens) (P53355 whole entry, looked up): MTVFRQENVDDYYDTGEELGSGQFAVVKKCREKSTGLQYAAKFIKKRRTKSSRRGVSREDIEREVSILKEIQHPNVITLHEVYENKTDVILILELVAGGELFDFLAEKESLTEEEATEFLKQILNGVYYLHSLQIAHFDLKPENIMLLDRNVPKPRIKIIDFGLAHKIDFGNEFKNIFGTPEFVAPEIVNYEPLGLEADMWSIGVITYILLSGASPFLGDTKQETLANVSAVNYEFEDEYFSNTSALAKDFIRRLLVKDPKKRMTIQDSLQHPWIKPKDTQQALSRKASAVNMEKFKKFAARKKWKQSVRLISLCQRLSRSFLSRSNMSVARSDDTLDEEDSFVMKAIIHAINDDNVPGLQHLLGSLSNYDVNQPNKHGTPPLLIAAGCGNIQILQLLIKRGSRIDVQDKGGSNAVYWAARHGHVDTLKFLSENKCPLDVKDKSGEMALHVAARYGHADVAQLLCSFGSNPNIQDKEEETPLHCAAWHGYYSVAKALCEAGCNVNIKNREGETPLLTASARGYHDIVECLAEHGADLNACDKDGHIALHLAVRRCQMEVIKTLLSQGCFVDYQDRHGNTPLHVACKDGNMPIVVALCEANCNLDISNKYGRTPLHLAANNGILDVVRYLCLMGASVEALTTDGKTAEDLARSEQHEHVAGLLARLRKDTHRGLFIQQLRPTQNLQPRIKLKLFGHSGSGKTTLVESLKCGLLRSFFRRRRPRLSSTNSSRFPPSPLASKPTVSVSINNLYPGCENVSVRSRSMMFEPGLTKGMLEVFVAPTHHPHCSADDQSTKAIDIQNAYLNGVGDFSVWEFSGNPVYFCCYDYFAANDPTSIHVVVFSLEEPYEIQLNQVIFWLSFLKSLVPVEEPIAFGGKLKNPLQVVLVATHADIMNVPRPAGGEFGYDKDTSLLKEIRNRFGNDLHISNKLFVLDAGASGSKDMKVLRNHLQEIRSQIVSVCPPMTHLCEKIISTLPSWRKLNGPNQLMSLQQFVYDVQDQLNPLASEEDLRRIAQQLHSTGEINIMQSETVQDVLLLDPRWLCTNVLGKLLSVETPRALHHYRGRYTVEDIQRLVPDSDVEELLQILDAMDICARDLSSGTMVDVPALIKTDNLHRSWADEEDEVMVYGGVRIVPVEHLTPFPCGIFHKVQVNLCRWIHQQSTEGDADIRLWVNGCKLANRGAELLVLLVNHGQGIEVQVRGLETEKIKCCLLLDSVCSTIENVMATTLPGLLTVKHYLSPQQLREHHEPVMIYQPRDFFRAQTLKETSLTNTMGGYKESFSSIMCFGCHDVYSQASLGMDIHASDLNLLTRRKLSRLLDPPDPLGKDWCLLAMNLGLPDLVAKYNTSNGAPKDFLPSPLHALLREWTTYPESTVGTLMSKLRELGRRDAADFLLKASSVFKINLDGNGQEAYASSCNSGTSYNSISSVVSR
row,SMILES,residual activity
1,O=C1C(Cl)=C(N2C(=O)CCC2=O)C(=O)c2ccccc21,90%
2,CCOC(=O)c1c(C)[nH]c(/C=C2\C(=O)Nc3ccccc32)c1C,99%
3,NC(=O)c1ccc(-c2nc(-c3ccc4c(c3)OCCO4)c(-c3ccccn3)[nH]2)cc1,78%
4,Fc1ccc(-c2nc3n(c2-c2ccncc2)CCS3)cc1,93%
5,O=C(Nc1nc2ccccc2n1CCN1CCOCC1)c1cccc([N+](=O)[O-])c1,73%
6,COc1ccc(COc2ccc(Cc3cnc(N)nc3N)cc2OC)cc1,82%
7,COc1ccc(Cl)cc1NC(=O)Nc1cc(C)nc2ccccc12,66%
8,CCN1/C(=C/C(C)=O)Sc2ccc(OC)cc21,79%
9,O=C1Nc2ccccc2/C1=C\c1c(Cl)[nH]c2ccccc12,83%

# Target: Death-associated protein kinase 2 (Homo sapiens) (UniProt Q9UIK4)
# Settings: at 1 µM
# Sequence of Death-associated protein kinase 2 (Homo sapiens) (Q9UIK4 whole entry, looked up): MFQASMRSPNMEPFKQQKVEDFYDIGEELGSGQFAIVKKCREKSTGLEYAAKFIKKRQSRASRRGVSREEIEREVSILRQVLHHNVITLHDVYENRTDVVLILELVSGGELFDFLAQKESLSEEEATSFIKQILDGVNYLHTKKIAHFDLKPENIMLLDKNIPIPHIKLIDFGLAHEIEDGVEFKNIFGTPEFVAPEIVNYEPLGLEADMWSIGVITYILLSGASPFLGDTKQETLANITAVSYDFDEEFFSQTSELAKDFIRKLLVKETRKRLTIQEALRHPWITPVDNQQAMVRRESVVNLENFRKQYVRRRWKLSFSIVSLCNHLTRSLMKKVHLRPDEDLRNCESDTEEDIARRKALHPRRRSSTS
row,SMILES,residual activity
1,CCCCc1c(-c2ccc(OC)cc2)[nH]c2nccnc12,101%
2,COc1cc2c(cc1OC)-c1n[nH]c(Nc3cccc(F)c3)c1C2,99%
3,Nc1ncnc2[nH]nc(Nc3ccc(F)cc3)c12,99%
4,COc1ccc(CNC(=O)Nc2ncc([N+](=O)[O-])s2)cc1,102%
5,CCCCc1c(-c2ccc(O)cc2)[nH]c2nccnc12,89%

# Target: Death-associated protein kinase 2 (Homo sapiens) (UniProt Q9UIK4)
# Settings: at 10 µM
row,SMILES,residual activity
1,O=C1NC(=O)C(c2c[nH]c3ccccc23)=C1c1c[nH]c2ccccc12,58%
2,CCCCc1c(-c2ccc(OC)cc2)[nH]c2nccnc12,100%
3,COc1cc2c(cc1OC)-c1n[nH]c(Nc3cccc(F)c3)c1C2,107%
4,Nc1ncnc2[nH]nc(Nc3ccc(F)cc3)c12,100%
5,COc1ccc(CNC(=O)Nc2ncc([N+](=O)[O-])s2)cc1,104%
6,CCCCc1c(-c2ccc(O)cc2)[nH]c2nccnc12,96%
7,O=C(c1cc2cc(O)ccc2[nH]1)c1cc2cc(O)ccc2[nH]1,73%
8,O=C(Nc1ccc(Cl)cc1)c1ccccc1NCc1ccncc1,119%

# Target: T1, Serine/threonine-protein kinase DCLK2 (Homo sapiens) (UniProt Q8N568)
# T1 sequence (whole entry): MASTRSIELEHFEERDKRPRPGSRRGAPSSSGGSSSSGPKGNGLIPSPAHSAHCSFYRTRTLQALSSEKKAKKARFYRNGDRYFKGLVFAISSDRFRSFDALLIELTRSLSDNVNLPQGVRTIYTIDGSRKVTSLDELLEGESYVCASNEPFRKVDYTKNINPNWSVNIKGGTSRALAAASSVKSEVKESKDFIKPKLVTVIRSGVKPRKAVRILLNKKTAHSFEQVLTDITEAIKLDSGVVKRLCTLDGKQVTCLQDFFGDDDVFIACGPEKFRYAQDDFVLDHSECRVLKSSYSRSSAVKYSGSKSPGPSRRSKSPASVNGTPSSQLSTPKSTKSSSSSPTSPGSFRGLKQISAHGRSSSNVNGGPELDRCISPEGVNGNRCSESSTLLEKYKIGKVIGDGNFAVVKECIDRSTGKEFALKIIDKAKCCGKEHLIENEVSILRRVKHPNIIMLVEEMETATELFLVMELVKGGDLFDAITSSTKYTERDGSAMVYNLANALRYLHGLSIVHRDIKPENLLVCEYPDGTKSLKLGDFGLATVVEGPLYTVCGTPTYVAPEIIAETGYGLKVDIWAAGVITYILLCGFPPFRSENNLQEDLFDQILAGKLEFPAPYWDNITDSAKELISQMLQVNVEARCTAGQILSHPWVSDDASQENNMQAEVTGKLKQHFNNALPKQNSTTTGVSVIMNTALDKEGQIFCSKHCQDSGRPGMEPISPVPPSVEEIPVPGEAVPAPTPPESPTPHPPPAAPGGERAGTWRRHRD
# Settings: at 1 µM
row,SMILES,residual activity
1,CCCCc1c(-c2ccc(OC)cc2)[nH]c2nccnc12,72%
2,COc1cc2c(cc1OC)-c1n[nH]c(Nc3cccc(F)c3)c1C2,109%
3,Nc1ncnc2[nH]nc(Nc3ccc(F)cc3)c12,107%
4,c1ccc(-c2cnc(Nc3ccc(OCCN4CCCC4)cc3)s2)cc1,108%
5,O=c1c(-c2ccc(F)cc2)c(-c2ccncc2)[nH]n1-c1ccc(Cl)cc1,122%
6,O=C1NC(=O)C(c2cn(CCCn3ccnc3)c3ccccc23)=C1Nc1ccccc1,100%
7,CCOc1nc(NC(=O)Cc2cc(OC)ccc2OC)cc(N)c1C#N,138%
8,NCCNc1ncc(C(N)=O)c(Nc2cccc(C(F)(F)F)c2)n1,73%
9,O=C(c1cc2cc(O)ccc2[nH]1)c1cc2cc(O)ccc2[nH]1,70%
10,O=C(Nc1ccc(Cl)cc1)c1ccccc1NCc1ccncc1,74%
11,COc1ccc(-c2cnc3c(-c4ccsc4)cnn3c2)cc1,84%
12,N#C/C(=C\c1ccc(O)c(O)c1)C(=O)NCc1ccccc1,69%

# Target: T1, Serine/threonine-protein kinase DCLK2 (Homo sapiens)
# Settings: at 10 µM
row,SMILES,residual activity
1,CCCCc1c(-c2ccc(OC)cc2)[nH]c2nccnc12,106%
2,COc1cc2c(cc1OC)-c1n[nH]c(Nc3cccc(F)c3)c1C2,132%
3,Nc1ncnc2[nH]nc(Nc3ccc(F)cc3)c12,96%
4,c1ccc(-c2cnc(Nc3ccc(OCCN4CCCC4)cc3)s2)cc1,54%
5,O=S(=O)(NCCNC/C=C/c1ccc(Br)cc1)c1cccc2cnccc12,100%
6,O=C1NC(=O)C(c2cn(CCCn3ccnc3)c3ccccc23)=C1Nc1ccccc1,79%
7,O=c1cc(N2CCOCC2)oc2c(-c3ccccc3)cccc12,76%
8,NCCNc1ncc(C(N)=O)c(Nc2cccc(C(F)(F)F)c2)n1,66%
9,O=C(c1cc2cc(O)ccc2[nH]1)c1cc2cc(O)ccc2[nH]1,59%
10,COc1ccc(-c2cnc3c(-c4ccsc4)cnn3c2)cc1,100%
11,N#C/C(=C\c1ccc(O)c(O)c1)C(=O)NCc1ccccc1,88%

# Target: T2, Discoidin domain-containing receptor 2 (Homo sapiens) (UniProt Q16832)
# T2 sequence (whole entry): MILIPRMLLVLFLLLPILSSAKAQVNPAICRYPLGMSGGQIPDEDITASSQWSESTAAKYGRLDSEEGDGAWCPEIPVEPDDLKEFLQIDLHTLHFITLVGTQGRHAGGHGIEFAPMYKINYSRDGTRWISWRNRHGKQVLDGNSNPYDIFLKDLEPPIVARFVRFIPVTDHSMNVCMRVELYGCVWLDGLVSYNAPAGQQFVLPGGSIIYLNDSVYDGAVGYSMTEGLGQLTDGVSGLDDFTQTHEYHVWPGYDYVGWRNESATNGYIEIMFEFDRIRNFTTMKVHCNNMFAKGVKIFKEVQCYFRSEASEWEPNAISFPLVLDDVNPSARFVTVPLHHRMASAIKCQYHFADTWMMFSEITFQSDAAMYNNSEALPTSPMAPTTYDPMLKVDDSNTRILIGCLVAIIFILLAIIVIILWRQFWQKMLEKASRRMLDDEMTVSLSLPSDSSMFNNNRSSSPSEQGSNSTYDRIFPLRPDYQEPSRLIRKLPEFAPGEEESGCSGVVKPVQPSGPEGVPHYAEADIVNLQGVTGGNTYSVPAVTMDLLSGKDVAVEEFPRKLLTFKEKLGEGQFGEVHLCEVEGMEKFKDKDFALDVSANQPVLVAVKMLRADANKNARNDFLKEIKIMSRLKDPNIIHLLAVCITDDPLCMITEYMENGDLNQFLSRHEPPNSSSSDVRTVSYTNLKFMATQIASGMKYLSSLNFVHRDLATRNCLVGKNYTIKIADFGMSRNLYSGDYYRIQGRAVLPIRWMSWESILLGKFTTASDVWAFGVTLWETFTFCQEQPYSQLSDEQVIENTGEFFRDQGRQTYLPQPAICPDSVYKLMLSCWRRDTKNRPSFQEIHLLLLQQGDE
# Settings: at 1 µM
row,SMILES,residual activity
1,O=C1C(Cl)=C(N2C(=O)CCC2=O)C(=O)c2ccccc21,89%
2,CCCCc1c(-c2ccc(OC)cc2)[nH]c2nccnc12,71%
3,Nc1ncnc2[nH]nc(Nc3ccc(F)cc3)c12,95%
4,c1ccc(-c2cnc(Nc3ccc(OCCN4CCCC4)cc3)s2)cc1,100%
5,NC(=O)c1ccc(-c2nc(-c3ccc4c(c3)OCCO4)c(-c3ccccn3)[nH]2)cc1,98%
6,Fc1ccc(-c2nc3n(c2-c2ccncc2)CCS3)cc1,83%
7,O=C(Nc1nc2ccccc2n1CCN1CCOCC1)c1cccc([N+](=O)[O-])c1,110%
8,COc1ccc(COc2ccc(Cc3cnc(N)nc3N)cc2OC)cc1,112%
9,COc1ccc(Cl)cc1NC(=O)Nc1cc(C)nc2ccccc12,83%
10,CCCCc1c(-c2ccc(O)cc2)[nH]c2nccnc12,71%
11,N#C/C(=C\c1ccc(O)c(O)c1)C(=O)NCc1ccccc1,119%

# Target: T2, Discoidin domain-containing receptor 2 (Homo sapiens)
# Settings: at 10 µM
row,SMILES,residual activity
1,CCCCc1c(-c2ccc(OC)cc2)[nH]c2nccnc12,59%
2,Nc1ncnc2[nH]nc(Nc3ccc(F)cc3)c12,92%
3,c1ccc(-c2cnc(Nc3ccc(OCCN4CCCC4)cc3)s2)cc1,48%
4,NC(=O)c1ccc(-c2nc(-c3ccc4c(c3)OCCO4)c(-c3ccccn3)[nH]2)cc1,97%
5,Fc1ccc(-c2nc3n(c2-c2ccncc2)CCS3)cc1,35%
6,O=c1c(-c2ccc(F)cc2)c(-c2ccncc2)[nH]n1-c1ccc(Cl)cc1,36%
7,O=C(Nc1nc2ccccc2n1CCN1CCOCC1)c1cccc([N+](=O)[O-])c1,112%
8,COc1ccc(Cl)cc1NC(=O)Nc1cc(C)nc2ccccc12,39%
9,CCCCc1c(-c2ccc(O)cc2)[nH]c2nccnc12,36%
10,O=C(Nc1ccc(Cl)cc1)c1ccccc1NCc1ccncc1,36%
